Compound activity from PubChem.
3T3 cytotox – cytotoxic compounds in NIH 3T3 cells | actives 4.3% (n = 94,000) | Potency, µM (top dose mostly 96.7 µM), without a hit: top-dose activity change, negative = cytotoxicity, hits mostly inhibitors | NIH 3T3 viability, CellTiter-Glo ATP luminescence, 48-72 h; note: nearly all actives have a fitted effect of over 55% in size
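Viability of NIH 3T3 cells after 48 or 72 hr compound treatment at 37 °C was assessed by CellTiter-Glo, with luminescence imaged following a 10 min room-temperature step.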
FLuc inh – Photinus pyralis luciferase inhibition; Potency, µM (titrated, usually from 115 µM), most hits filed as inhibitors; P08659; AID 1347043; actives 2.5% (n = 76,000); purified P. pyralis luciferase, luminescence, biochemical; note: nearly all actives have a fitted effect of over 65% in size
Target sequence (P08659 whole entry, looked up): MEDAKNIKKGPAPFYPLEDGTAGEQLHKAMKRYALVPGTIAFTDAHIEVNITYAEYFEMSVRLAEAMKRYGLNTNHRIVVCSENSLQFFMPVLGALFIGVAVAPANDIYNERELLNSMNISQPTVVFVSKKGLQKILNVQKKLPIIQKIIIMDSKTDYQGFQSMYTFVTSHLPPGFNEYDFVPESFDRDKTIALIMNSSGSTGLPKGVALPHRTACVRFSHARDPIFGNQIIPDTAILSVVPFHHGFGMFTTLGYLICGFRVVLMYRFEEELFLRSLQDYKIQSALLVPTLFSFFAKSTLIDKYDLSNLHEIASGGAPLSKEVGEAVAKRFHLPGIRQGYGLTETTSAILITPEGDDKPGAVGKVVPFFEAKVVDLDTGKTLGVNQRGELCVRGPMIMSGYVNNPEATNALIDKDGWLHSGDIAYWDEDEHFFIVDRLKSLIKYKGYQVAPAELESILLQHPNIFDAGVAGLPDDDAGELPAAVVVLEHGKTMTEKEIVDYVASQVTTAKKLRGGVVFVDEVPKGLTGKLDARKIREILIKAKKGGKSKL
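Purified 10nM P. pyralis luciferase with 10uM D-luciferin and 10uM ATP in 50mM Tris acetate pH 7.5, 10mM Mg acetate, 0.01% Tween-20, 0.05% BSA. qHTS titration; luminescence read by CCD imager.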
hNpr1 antagonist – human Npr1 receptor antagonism; P16066; HEK293 hNpr1 GloSensor cGMP, ANP-stimulated luminescence; Potency, µM (doses to about 46.3 µM), for inactives: top-dose activity change, negative = inhibition, most hits filed as inhibitors; actives 1.6% (n = 76,000); AID 1347048; calls by dose curve; note: nearly all actives have a fitted effect of over 60% in size
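Compound pre-incubated 30 min at room temperature on GloSensor-loaded HEK293 cells stably carrying hNpr1 and the pGS-40F cGMP biosensor. Stimulation uses hNppA at 0.1 nM final; luminescence is taken at baseline and 20 min post-agonist.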
HEK cytotox – cytotoxic compounds in HEK 293 cells. HEK 293 viability, ATP luminescence (CellTiter-Glo), 48-72 h. Potency, µM (doses to about 115 µM), inactives show top-dose activity change, negative = cytotoxicity, hits mostly inhibitors. actives 6.6% (n = 94,000); note: nearly all actives have a fitted effect of over 60% in size
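ATP-coupled CellTiter-Glo luminescence served as viability read-out, recorded 10 min after reagent addition at room temperature. HEK 293 cells, 250 cells/well, had been incubated with pintool-transferred compound for 48 or 72 hr at 37 degree Celsius.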
* = called active by the depositor; i = inactive; ? = inconclusive; nt = not tested or not shown; [ ] = remark or other dose. Hits are enriched below; roughly 11% of the tested compounds scored in any of these assays. Unless noted, calls come from the whole dose curve; as a rule, active = well fitted curve in the direction sought with a large enough effect; inconclusive = small, poorly fitted or top-dose-only effect, or another doubt; inactive = no such curve, though single readings can be large; an effect the other way counts as inactive or inconclusive. % is set by controls: 0 for no effect and ±100 for the full control effect; potency is the fitted concentration of half-maximal effect.

SMILES	3T3 cytotox	FLuc inh	hNpr1 antagonist	HEK cytotox
Cc1nc(CN2C(=O)OC3(CCN(C(=O)CCc4ccccn4)CC3)C2(C)c2ccccc2)cs1 (stereo not given)	?	i	4%	2%
O=C(Cc1c[nH]c2ncc(-c3cccnc3)cc12)Nc1ccc(C(F)(F)F)cc1	?	i	?	?
Cn1ncc2c(C(=O)NCC(F)(F)F)cc(-c3cccc(C(F)(F)F)c3)nc21	-15%	nt	nt	-19%
O=C1NC(=NC2CCCC2)C2(CCN(Cc3ccccc3)CC2)N1c1cc(F)cc(F)c1	-13%	nt	nt	-28%
Cc1ccc2c(N3CCC(CO)(CN4CCCC4)CC3)ccnc2c1C	?	i	1%	?
Cc1nc(C)c(C(=O)N2CCc3c(c(-c4nncn4Cc4ccccc4)nn3C)C2)s1	-7%	i	4%	1%
O=C(NCc1cccc(C(F)(F)F)c1)c1ccc2nc(-c3cccnc3)oc2c1	-16%	nt	nt	-29%
Cc1ccc(C2=NC3(CCN(C(=O)c4cc(F)ccc4Cl)CC3)ON2)cc1	?	?	-15%	?
COc1ncc(-c2n[nH]c3c2CC(=O)N(Cc2ccccc2)C3)cn1	25µM*	i	1%[70.6 µM]	?
COc1ccc(-c2ccccc2C(=O)NCCc2ccccc2)nn1	-22%	nt	nt	-28%
CNC(=O)c1cc(C)nc2onc(C3CCN(C(C)=O)CC3)c12	-24%[138 µM]	nt	nt	-2%[172 µM]
COc1ccc(C(=O)NC2CCN(c3cc(-c4ccc(Cl)cc4)[nH]n3)C2)c(OC)c1 (stereo not given)	35µM*	i	-27%	45µM*
COCC(=O)N1CCCC1C(=O)N1CCC(N2CCOCC2=O)CC1 (stereo not given)	-16%	nt	nt	-5%
CC(C)c1noc(C2CCCN2C(=O)c2cc(-c3cccs3)n(C)n2)n1 (stereo not given)	-22%	32µM*	1%	-29%
COc1ccc(-c2cc(N3CCCC(NC(=O)c4ccoc4)C3)n[nH]2)cc1 (stereo not given)	-18%	22µM*	-8%	?
CCc1noc(-c2cn(C3CCN(C(=O)c4ccccc4)C3)nn2)n1 (stereo not given)	-13%	i	2%	-5%
O=C(Nc1ccc2ncnc(N3CCCC3)c2c1)c1ccc(F)c(F)c1	35µM*	i	-21%	?
CNC(=O)CN1C(=O)CN(C(=O)c2ccc(F)cc2)CCC(OC)c2ccccc21 (stereo not given)	?	nt	nt	-22%
CC(C)c1nc(-c2ccc(OC3CCN(C(=O)Cc4ccccc4F)C3)cc2)no1 (stereo not given)	?	nt	nt	35µM*
COc1ccc(CNC(=O)CC[C@@H]2CNC(=O)[C@@H]3C[C@H](NCc4ccccc4)CN23)cc1	i	i	3%	i
CCc1nc2c(c(-c3ccc(O)cc3)n1)CN(Cc1ccc(C(F)(F)F)cc1)CC2	?	i	5%	?
Cc1nn(-c2ccc(F)cc2)c(Oc2cccc(F)c2)c1CCC(=O)N1CCSCC1	?	i	-17%	35µM*
Cn1nc(C(=O)N2CCC3(CC2)N=C(c2cccc(Br)c2)NO3)c2ccccc21	?	i	-15%	45µM*
CCN(C)C(=O)C(C)N1CCc2onc(-c3ccc(-c4ccccc4)cc3)c2C1 (stereo not given)	?	20µM*	?	?
COc1cc(OC)cc(OCc2nc3c(n2Cc2ccccc2)C(=O)N(Cc2cccc(Cl)c2)CCN3)c1	22µM*	i	-7%	40µM*
SMILES	3T3 cytotox	FLuc inh	hNpr1 antagonist	HEK cytotox
Cc1noc(C)c1-c1cc2cc(CNC(C)C)oc2c(NC2CCN(C)CC2)n1	?	i	-2%[70.6 µM]	63µM*
Cc1ccc(CN2C(=O)NC3(CCCN(C(=O)c4cc5ccccc5[nH]4)C3)C2=O)cc1 (stereo not given)	?	?	-4%	?
Cn1c([C@H]2CCN(Cc3ccc(Cl)cc3)C2)nc2ccccc21	100µM*	i	?	?
Cc1ccc(-c2cn3c(n2)CO[C@@H](CNC2CCCC2)C3)cc1	100µM*	63µM*	3%[70.6 µM]	100µM*
CC(C)c1ccc(NC(=O)CN2CCCc3nc(-c4ccncc4)ncc3C2=O)cc1	-25%	nt	nt	?
COc1ccc(-c2[nH]nc3ncc(-c4ccc(CO)cc4)nc23)cc1F	28µM*	i	0%[70.6 µM]	35µM*
O=C(NC1CC1)c1ccc2nc(-c3cccnc3)oc2c1	-34%[138 µM]	nt	nt	?
Cn1nc(C2CC2)cc1NC(=O)c1ccccc1	-22%[138 µM]	nt	nt	-32%[172 µM]
CC(CCc1ccccc1)NC(=O)c1ccc2nccn2c1 (stereo not given)	?	i	-8%[70.6 µM]	-20%[172 µM]
CC(C)(C)C(=O)N1CCCN(c2ccc3nnc(C4CC4)n3n2)CC1	-28%	nt	nt	-27%
O=C1N(Cc2ccc(F)c(F)c2)CCCC12CCN(c1nc3ccccc3o1)C2 (stereo not given)	40µM*	40µM*	-13%	?
N#Cc1cccc(-c2c(C(=O)NCc3ccccn3)nc3sccn23)c1	-30%	nt	nt	?
COc1cccc(-c2noc(COC(=O)C3=CN(C)S(=O)(=O)N=C3C)n2)c1	?	?	13µM*	?
Cc1ccc2c(n1)N(C)[C@H](CO)CCN(CC1CCCCC1)C2	?	i	-3%[70.6 µM]	45µM*
Cc1ccc(-n2nc3n(c2=O)CCN(C(=O)NC2CCCC2)C3)cc1	-27%[138 µM]	nt	nt	-19%[172 µM]
Cc1ccc(C(=O)NC2CCN(c3cc(-c4cccs4)[nH]n3)CC2)c(C)c1	32µM*	i	0%	?
O=C(NC1CCCN(c2ccc3nnc(C4CC4)n3n2)C1)C1CC1 (stereo not given)	1%	nt	nt	-5%
CC(=O)N1CCC(N2CC[C@@H](CO)N(C)c3nc(C)ccc3C2)CC1	45µM*	i	5%[70.6 µM]	79µM*
Cc1[nH]nc2c1C(c1ccccc1)C(C#N)=C(N)O2 (stereo not given)	-5%	i	3%	-2%
O=C(C1CCCC1)N1CC2(CCN(Cc3cccnc3)C2)Cc2ccccc21 (stereo not given)	?	nt	nt	45µM*
CN1C[C@@H](NC(=O)CCC(=O)O)C[C@H]1c1nc(-c2ccc3ccccc3c2)no1	-30%[174 µM]	32µM*	1%[70.6 µM]	-6%[172 µM]
COc1cc(F)cc(-c2ccc(COc3ccc4c(cnn4CCC(=O)O)c3)cc2)c1	?	?	0%[70.6 µM]	?
O=C(CCCc1cn[nH]c1)N1CCCC(CCc2c(F)cccc2F)C1 (stereo not given)	?	i	-21%	50µM*
Cc1cc2c(-c3cccc(CO)c3)nc(-c3c(C)noc3C)cc2[nH]1	35µM*	i	-12%[70.6 µM]	?
